Source: PubChem BioAssay (NCI)
The panel holds about 83,000 compounds, 20% with a hit somewhere; the sample as a whole holds those more often.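 Note: values are percent growth. 100 is the growth of untreated cells, values between 100 and 0 indicate rising inhibition; between -100 and 0 indicates cell death.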 Unmarked numbers belong to inactive results. The source made the active and inactive calls. Rule for the calls: active = growth percent below 10; inactive = the rest.

Assays:
Test in all cases: NCI-60 one-dose screen, 48 h (100 = growth as untreated, 0 = no growth, -100 = all killed)
Settings in all cases: 10 µM unless noted
SR leukemia = test system: SR leukemia
RPMI-8226 leukemia = test system: RPMI-8226 leukemia
OVCAR-8 ovarian = test system: OVCAR-8 ovarian
OVCAR-5 ovarian = test system: OVCAR-5 ovarian
OVCAR-4 ovarian = test system: OVCAR-4 ovarian
SK-OV-3 ovarian = test system: SK-OV-3 ovarian
IGROV1 ovarian = test system: IGROV1 ovarian
OVCAR-3 ovarian = test system: OVCAR-3 ovarian
HS 578T breast = test system: HS 578T breast
NCI/ADR-RES ovarian = test system: NCI/ADR-RES ovarian
T-47D breast = test system: T-47D breast
BT-549 breast = test system: BT-549 breast
MDA-MB-435 melanoma = test system: MDA-MB-435 melanoma
SW-620 colon = test system: SW-620 colon
MCF7 breast = test system: MCF7 breast
HCT-116 colon = test system: HCT-116 colon
HCC-2998 colon = test system: HCC-2998 colon
KM12 colon = test system: KM12 colon

| Compound | growth (SR leukemia) | growth (RPMI-8226 leukemia) | growth (OVCAR-8 ovarian) | growth (OVCAR-5 ovarian) | growth (OVCAR-4 ovarian) | growth (SK-OV-3 ovarian) | growth (IGROV1 ovarian) | growth (OVCAR-3 ovarian) | growth (HS 578T breast) [%] | growth (NCI/ADR-RES ovarian) | growth (T-47D breast) | growth (BT-549 breast) | growth (MDA-MB-435 melanoma) | growth (SW-620 colon) | growth (MCF7 breast) | growth (HCT-116 colon) | growth (HCC-2998 colon) | growth (KM12 colon) |
| --- | --- | --- | --- | --- | --- | --- | --- | --- | --- | --- | --- | --- | --- | --- | --- | --- | --- | --- |
| COc1ccc(-c2cc(-c3cccnc3)nc3sc4c(=O)n(-c5ccc(C)cc5)cnc4c23)cc1OC | 96.1% | 97.6% | 101% | 86.7% | 92.3% | 99.2% | 106% | 98.8% | 87.2 | 103% | 98.7% | 100% | 98.7% | 96.2% | 97% | 99.1% | 109% | 101% |
| COc1cc(OC)c(/C=C/S(=O)(=O)Cc2cnc(OC)c(N)c2)c(OC)c1 | -6.9% (active) | 29.1% | 18.9% | 55.2% | 50.3% | 11.9% | 29.4% | -13.5% (active) | 47.5 | 7.65% (active) | 15.6% | 8.01% (active) | 13.4% | 22.8% | 11.6% | 3.33% (active) | 17.5% | 9.75% (active) |
| CCNS(=O)(=O)c1ncnc2nc[nH]c12 | 101% | 92% | 114% | 102% | 102% | 108% | 96.9% | 113% | 144 | 99.7% | 104% | 129% | 101% | 101% | 102% | 117% | 114% | 119% |
| O=C(O)c1cn(C2CC2)c2cc(N3CCN(Cc4nc5c(cnn5-c5ccc([N+](=O)[O-])cc5)c(=O)[nH]4)CC3)c(F)cc2c1=O | 97.5% | 98% | 99.9% | 103% | 91.9% | 105% | 94.2% | 112% | 105 | 106% | 104% | 96.1% | 100% | 105% | 91.5% | 99.8% | 112% | 107% |
| Cc1ccc(-c2nc(/C=N/Nc3cc(C)nc4ccc(Br)cc34)c(C)o2)cc1 | 2.27% (active) | -38.5% (active) | -63.5% (active) | -68.7% (active) | -94.3% (active) | 105% | -77.3% (active) | -94.8% (active) | 102 | -69.9% (active) | -8.4% (active) | 86.3% | -95.1% (active) | -84.7% (active) | -78.6% (active) | -65.8% (active) | -63.4% (active) | -39.9% (active) |
| COc1c2ccccc2c(OC)c2[nH]c(=O)ccc12 | 22.2% | 55.2% | 87% | 75.4% | 60.4% | 92.6% | 81.5% | 59.2% | 32.8 | 57.6% | 67.8% | 26.7% | -67.2% (active) | 61.7% | 42.2% | 57.6% | 81% | 36.2% |
| COc1ccc(-c2csc(NC(=O)CN3CCN(c4cc5c(cc4F)c(=O)c(C(=O)O)cn5C4CC4)CC3)n2)cc1 | 16.7% | -9.43% (active) | 9.73% (active) | 37.4% | 40.8% | -4.37% (active) | 38.5% | 12.7% | 16.5 | 60.7% | 16.6% | 9.62% (active) | 14.4% | 16% | 12.8% | 9.62% (active) | 36.4% | 15.3% |
| O=C(CN1CCN(c2cc3c(cc2F)c(=O)c(C(=O)N/N=C/c2ccccc2)cn3C2CC2)CC1)N/N=C\c1ccccc1 | 61% | 39.2% | 73.9% | 98.6% | 89.8% | 124% | 54.4% | 77% | 84.8 | 77.1% | 92% | 65.2% | 78.6% | 87.8% | 53.2% | 70.7% | 91% | 71.1% |
| COc1ccc(-c2cn3c(ccc4ccccc43)n2)cc1 | 102% | 92.1% | 98.8% | 112% | 101% | 92.8% | 78.3% | 89.7% | 96.2 | 96.3% | 76.5% | 97.8% | 114% | 97.5% | 75.8% | 96.5% | 109% | 95.2% |
